Results on 93 compounds are retold here after PubChem BioAssay AID449762 (Southern Research Specialized Biocontainment Screening …, 2010).

Out of some 330,000 compounds screened, about 1,900 (0.58%) were called active. About 4% were inconclusive and are not listed. No stated cut-off is given here; in the data, inconclusive means inhibition above about 70% without an active follow-up result; inactive means below that. The list is a sample of the results. Measured potencies and affinities stand elsewhere.

A word on the inhibition: it is the relative decrease from the control value, in per cent.

A short description of this assay: M. tuberculosis growth inhibition, HTS (AID 449762).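 Further: bacterial growth assessed after seven days of incubation.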 The note with it: M. tuberculosis H37Rv growth inhibition, 7H9 media; at 25 µM; active compounds read high.
On to `COc1ccc(Cl)cc1NC(=O)CSc1nc(Nc2ccccc2)nc(N2CCOCC2)n1`, for which the inhibition is -3.97% (inactive).

As for `O=C(CSc1nc(Nc2ccccc2)nc(N2CCOCC2)n1)Nc1ccccc1Cl`, the inhibition is -2.86% (inactive).

In the case of `COc1ccccc1OCCNC(=O)C1CC(=O)N(Cc2ccc(C)cc2)C1` (stereo not drawn), the inhibition was -0.95% (inactive).

Turning to `Cc1csc(SCC(=O)NC(=O)NCc2ccccc2)n1`, the inhibition is -2.35% (inactive). Consider `O=C(NC(=S)Nc1ccc2oc(=O)ccc2c1)c1cccc(Cl)c1`, for which the inhibition was 5.43% (inactive).

As to `CC(C)(C)N=C1NC(=NC(C)(C)C)c2ccccc21`, the inhibition is 1.58% (inactive). As for `Cc1ccc(NC(=O)CCc2ccc(C)o2)cc1`, the inhibition is 23.4% (inactive). Consider `Cc1cccc(NC(=O)CCc2ccc(C)o2)c1`, for which the inhibition is -15.4% (inactive). On to `CCOc1ccc(N(CC(=O)NC2CCCC2)C(=O)CCCC(=O)Nc2ccccn2)cc1`, for which the inhibition was -1.21% (inactive). Consider `CCCNC(=O)c1cc2c3ccccc3n(C)c2s1`, for which the inhibition is -14.8% (inactive). As for `CC(=O)NNC(=O)c1cc2c3ccccc3n(C)c2s1`, the inhibition was -4.02% (inactive). Consider `CCc1cc(C(=O)NCC2CCCO2)sc1C` (stereo not drawn), for which the inhibition was -1.92% (inactive). Regarding `CCc1cc(C(=O)NNC(=O)CCN2CCN(c3ccccc3)CC2)sc1C`, the inhibition is -4.59% (inactive). Regarding `C/C(=N/NS(=O)(=O)c1ccc(Br)cc1)c1c[nH]c2ccccc12`, the inhibition is 2.63% (inactive). In the case of `CCOc1ccc(CN2CCNC(=O)C2CC(=O)N(C)CC2CCOCC2)cc1` (stereo not drawn) it was 5.35% (inactive); in that of `COc1cc(C(=O)NCC(=O)Nc2c(C)cccc2C)ccc1OCc1ccccc1`, -1.77% (inactive).

For the compound `COc1ccc(C(=O)N2CCC(n3nccc3NC(=O)C3CC3)CC2)cc1F`, the inhibition is 0.61% (inactive). For the compound `COc1cc(/C=C2/C(=N)N3N=C(CC(=O)N4CCOCC4)SC3=NC2=O)ccc1OCc1ccccc1F`, the inhibition was 0.04% (inactive). On to `Cc1ccc(S(=O)(=O)N(C)c2ccc(C(=O)N3CCC(C(N)=O)CC3)cc2)cc1`, for which the inhibition is -5.27% (inactive). The value for `CCOC(=O)N1CCN(C(=S)NC(=O)c2cccc(OC)c2)CC1` was -0.27% (inactive); that for `O=C(O)CCCN1C(=O)c2cccc3cccc(c23)C1=O` was -5.41% (inactive); that for `CN(C)CCCN1C(=O)c2cccc3cccc(c23)C1=O` was -1.82% (inactive).

Consider `O=C1CCCC/C1=C/Nc1ccc2c(c1)OCO2`, for which the inhibition was 59.1% (inactive).

On to `O=C1/C(=C/Nc2cccc([N+](=O)[O-])c2)CCc2ccccc21`, for which the inhibition was 2.58% (inactive). For the compound `Cc1cccc(C(=O)NCCc2csc(C)n2)c1`, the inhibition was -0.44% (inactive). Take `CCCCC(CC)C(=O)N1CCN(C(=O)c2ccco2)CC1` (stereo not drawn): the inhibition is -4.92% (inactive). For the compound `CCc1nc(Nc2ccccc2OC)c2oc3ccccc3c2n1`, the inhibition was 2.96% (inactive).

With `COc1ccc(C(=O)NCc2nnc(SCC(=O)c3ccc(F)cc3)n2C)cc1OC`, the inhibition is -0.94% (inactive). In the case of `CC(=O)N(C1=C(N)C(=O)c2ccccc2C1=O)c1ccccc1`, the inhibition is -1.88% (inactive). On to `CC(CCc1ccccc1)NC(=O)CN(C)Cc1ccc(F)cc1` (stereo not drawn), for which the inhibition was 0.05% (inactive). With `CN(CC(=O)NCCc1ccc(F)cc1)Cc1ccccc1`, the inhibition is -0.22% (inactive).

`CNC1=C(N(C(C)=O)c2ccc(Br)cc2)C(=O)c2ccccc2C1=O`: the inhibition is -2.3% (inactive). Take `CC1CCCCC12NC(=O)N(CC(=O)OCc1ccc(Br)cc1)C2=O` (stereo not drawn): the inhibition is 5.76% (inactive). On to `CN(C)S(=O)(=O)c1ccc(C(=O)NNC(=O)C2COc3ccccc3O2)cc1` (stereo not drawn), for which the inhibition was 2.93% (inactive). In the case of `O=C(O)c1cc(N/N=C/c2ccc(OCc3ccccc3)cc2)ccc1Cl` it was -0.4% (inactive); in that of `COc1ccc(C=NOCC(=O)OCC(=O)Nc2ccc(OC)cc2)cc1`, 4.42% (inactive). The value for `CN(C(=O)CO/N=C/c1ccc(Cl)cc1)c1ccccc1` was -0.18% (inactive). Regarding `CC(C)Oc1ccc(/C(O)=C2/C(=O)C(=O)N(CCN(C)C)C2c2cccs2)cc1` (stereo not drawn), the inhibition was 4.08% (inactive). As to `CCCOc1ncnc2c1[nH]c1ccc(C)cc12`, the inhibition is 6.51% (inactive). Consider `O=C(NCc1ccccc1)C(=O)Nc1nc(C23CC4CC(CC(C4)C2)C3)cs1`, for which the inhibition is 1.12% (inactive).

`O=C(NCc1ccccn1)C(=O)Nc1nc(-c2ccccc2)cs1`: the inhibition is 55.8% (inactive). Turning to `COc1ccc(C)cc1NC(=O)C(NC(=O)c1cc(OC)c(OC)c(OC)c1)C(C)C` (stereo not drawn), the inhibition was 0.19% (inactive). Take `S=C(NC1CCCCCC1)NC1CCCC1`: the inhibition is 1.4% (inactive). Regarding `COc1cc(OC)c(C(=O)NNC(=S)NC2CCCCC2)cc1OC`, the inhibition is -2.47% (inactive). For the compound `CCOc1ccccc1C(=O)Nc1nccs1`, the inhibition is -0.35% (inactive). For `CCOc1cccc2cc(C(=O)Nc3cc(C)on3)c(=O)oc12`, the inhibition is 3.23% (inactive). Consider `CCN(CC)c1ccc(NS(=O)(=O)c2cn(C)c(=O)n(C)c2=O)c(C)c1`, for which the inhibition is -6.59% (inactive).

In the case of `Cc1cc(C(=O)NNc2c(Cl)cccc2Cl)n(C(C)(C)C)n1`, the inhibition was -6.53% (inactive). The value for `COc1cccc(NC(=O)C2CCN(C(=O)[C@@H]3Cc4ccccc4CN3C(=O)OC(C)(C)C)CC2)c1` was 2.76% (inactive); that for `COc1cccc(/C=N/n2c(COc3ccccc3)n[nH]c2=S)c1` was 0.11% (inactive).

`Cc1cccc(/C=N/n2c(COc3ccccc3)n[nH]c2=S)c1`: the inhibition was 9.89% (inactive). Regarding `Cc1ccsc1/C=N/NC(=O)Cc1ccc([N+](=O)[O-])cc1`, the inhibition is 0.13% (inactive). With `COC(=O)C1=C(c2ccc(F)cc2OCc2ccccc2)C[C@@H]2CC[C@H]1N2C(=O)NCc1ccc(C)cc1`, the inhibition is 11.4% (inactive). On to `Cc1nnc(SCC(=O)NC2CCCCC2)[nH]c1=O`, for which the inhibition was -4.1% (inactive). In the case of `Cc1cc(=O)[nH]c(SCC(=O)NC2CCCCCC2)n1`, the inhibition is 1.87% (inactive). The value for `COc1cc(C(=O)NNC(=O)c2cc(C)[nH]n2)cc(OC)c1OC` was -0.74% (inactive). Regarding `COc1ccc(NC(=O)CN(C)C(=O)COc2ccccc2Cc2ccccc2)cc1`, the inhibition was 10.9% (inactive).

Consider `COC(=O)CCCC1=CC2=CC(=O)C(C)(OC(=O)c3cccs3)C(=O)C2=CN1Cc1ccccc1` (stereo not drawn), for which the inhibition was -3.58% (inactive). In the case of `Cc1[nH]c2ccccc2c1C(=O)C(=O)N1CCN(c2cccc(Cl)c2)CC1` it was 13.6% (inactive); in that of `CC1(C)Cc2nc3sc4c(SCC(=O)O)ncnc4c3cc2CO1`, 0.43% (inactive).

As to `CCSc1ncnc2c1sc1nc3c(cc12)COC(C)(C)C3`, the inhibition is 3.08% (inactive).

As for `Cc1ccc(C)c(NC(=O)CN(C)C(=O)c2cccc(S(=O)(=O)N3CCN(Cc4ccccc4)CC3)c2)c1`, the inhibition was 4.09% (inactive). As for `OCCCn1c(CCNc2nc(-c3ccc(Cl)cc3)cs2)nc2cc(C(F)(F)F)ccc21`, the inhibition was 29.6% (inactive). As to `CN1CCN(/N=C/c2ccc(-c3ccccc3)cc2)CC1`, the inhibition is 4.56% (inactive). Take `CN1CCN(/N=C/c2cccc(Cl)c2Cl)CC1`: the inhibition is 4.06% (inactive). Take `COC(=O)c1ccc(CS(=O)(=O)c2ccc(C)cc2)o1`: the inhibition is 2.36% (inactive).

Turning to `Cc1ccc(NC(=O)CC2OC(=O)c3ccccc32)cc1S(=O)(=O)N1CCCCCC1` (stereo not drawn), the inhibition is -3.23% (inactive).

In the case of `Cc1nn(CCc2nn[nH]n2)c2nc(-c3ccc(C4CCCCC4)cc3)cc(C(F)(F)F)c12`, the inhibition was 21.8% (inactive). The value for `Cc1nn(CCc2nn[nH]n2)c2nc(-c3ccccc3)cc(C(F)(F)F)c12` was 3.42% (inactive); that for `CC(C)(C)c1ccc(C(=O)N2CCC(=O)N(C(COCc3ccccc3)Cc3ccccc3)CC2)cc1` (stereo not drawn) was -7.28% (inactive); that for `C=CCNc1oc(-c2ccc(OCC)cc2)nc1C#N` was 0.33% (inactive). Consider `Cc1ccc(S(=O)(=O)N2CCN(Cc3nc4ccccc4n3C)CC2)cc1`, for which the inhibition is -10.2% (inactive).

For the compound `CC(OC(=O)c1nc(Cl)ccc1Cl)C(=O)Nc1ccc2c(c1)OCCO2` (stereo not drawn), the inhibition was 23.5% (inactive). For `Cc1ccc(OCCCCNC2CCCCC2)c(C)c1`, the inhibition is 0.93% (inactive).

Regarding `Cc1ccc(OCCCCN2CCCCC2)c(C)c1`, the inhibition was 0.08% (inactive). As to `O=C(COC(=O)C1=Cc2ccccc2OC1)NCc1ccccc1`, the inhibition was -0.53% (inactive). `Cc1ccc2c(c1)N(CC(=O)OC(CC(C)C)C(=O)NC1CCCC1)C(=O)CO2` (stereo not drawn): the inhibition was 0.6% (inactive). `Cc1nc(-c2ccccc2)sc1C1(C)CC(c2ccc(OC(F)(F)F)cc2)=NO1` (stereo not drawn): the inhibition was 1.65% (inactive).

`Cc1nc(NC(=O)c2ccccc2)sc1C1(C)CC(c2ccccc2F)=NO1` (stereo not drawn): the inhibition is -0.28% (inactive). For `CN1C(=O)C(O)(CC(=O)c2cccnc2)c2ccccc21` (stereo not drawn), the inhibition was -2.52% (inactive). The value for `CCC1CN(C(=O)N2CCC(C(=O)NCc3ccc(C)o3)CC2)c2cc(C)ccc2O1` (stereo not drawn) was -5.76% (inactive); that for `Cc1ccnc(N/C=C(/NC(=O)c2ccccc2)C(=O)NN)n1` was 2.37% (inactive); that for `COc1ccc(-n2c(C)cc(C(=O)COC(=O)Cn3cnc4ccccc43)c2C)cc1` was 5.9% (inactive). As to `COc1ccc(C(=O)OCC2CC(c3ccccc3)=NO2)cc1OC` (stereo not drawn), the inhibition was 2.23% (inactive). With `COc1ccccc1C1=NOC(COC(=O)c2ccc(Br)cc2)C1` (stereo not drawn), the inhibition is 66.3% (inactive). On to `COC(C[C@H]1O[C@H]1C(=O)[C@@H](C)OCc1ccccc1)OC`, for which the inhibition was -3.98% (inactive).

`Cc1ccc(NC(=O)/C(C#N)=N/Nc2ccc(C(=O)O)cc2)c(C)c1`: the inhibition is -9.1% (inactive).

As for `CCOC(=O)C1CCN(Cc2coc3c(Cl)cc(Cl)cc3c2=O)CC1`, the inhibition is 10.8% (inactive). The value for `COc1ccc(F)cc1S(=O)(=O)NCc1ccccc1` was -3.97% (inactive); that for `CCN(c1ccc(OC)cc1)S(=O)(=O)c1ccc2c(c1)CCN2C(=O)CCC(=O)O` was -2.77% (inactive).

In the case of `c1ccc2c(c1)CCc1ccccc1C2=C1CCNCC1`, the inhibition is -0.99% (inactive). For `CCOC(=O)N1CCC(=C2c3ccc(Cl)cc3CCc3cccnc32)CC1`, the inhibition was 2.73% (inactive). `CC(C)(C)NC(=O)C(c1ccco1)N(C(=O)Cn1nnc(-c2ccc(F)cc2)n1)c1cccc(F)c1` (stereo not drawn): the inhibition is 5.34% (inactive).
